Measurements as given in PubChem BioAssay.

Assay: P. aeruginosa biofilm formation inhibitors, primary screen, PAO1 strain, BacTiter-Glo luminescence, LB-PBS (AID 1144)
Conditions: 12 h, higher = more signal

z-score, inactive:
COC(=O)[C@@]1(Cc2ccccc2)[C@H]2c3cc(C(=O)N4CCCC4)n(C)c3C[C@H]2CN1C(=O)c1ccccc1 0.218
CC(C)Cc1ccc(CN2CC[C@@H](NS(=O)(=O)c3ccccc3)C2)cc1 -0.721
CC(=O)Nc1cc(Br)ccc1C(=O)O 0.307
COC(=O)[C@@]1(Cc2ccccc2N=[N+]=[N-])COC(c2ccc(OCCCO)cc2)=N1 0.335
NC(=O)NCC#Cc1ccc2c(c1)[C@]1(C(=O)N2)[C@H](C(=O)NC[C@H](O)c2ccccc2)[C@H]2C(=O)O[C@H](c3ccccc3)[C@H](c3ccccc3)N2[C@@H]1c1ccc(O)cc1 -0.846
CCOC(=O)C[C@H]1[C@H](OC(=O)c2ccc(-c3ccccc3)cc2)[C@@H](NC(=O)Cc2ccc(OC)cc2)c2cc(OCCCO)ccc2N1C(=O)c1ccc2ccccc2n1 0.26
COc1cccc(C(=O)O[C@H]2CC[C@]3(C)C4=C(CCC3C2(C)C)[C@]2(C)CC[C@H]([C@H](C)CCCC(C)C)[C@@]2(C)CC4)c1 (stereo not given in full) -1.11
O=C/C=C/c1ccc2c(c1)OCO2 -1.39
O=C1C=CC(=O)[C@@H]2CC(COc3ccccc3)=C3[C@@H](CCc4ccccc4)OB(O)C[C@@H]3[C@H]12 0.452
O=C1O[C@@H](c2ccccc2)[C@@H](c2ccccc2)N2[C@@H](c3ccc(O)cc3)[C@]3(C(=O)Nc4ccc(C#CC5(O)CCCCCC5)cc43)[C@@H](C(=O)N3CCCCCCC3)[C@H]12 -1.55

Assay: CREB reporter modulators without forskolin, primary screen, cell-based, PC12, CRE-LacZ reporter, unstimulated (AID 1145)
Conditions: no forskolin, luminescence, 4.5 h, higher = more signal, called active from +8 up or from −8 down

z-score, inactive:
CC(C)C[C@@H]1NC(=O)[C@H]2C[C@@H](C(=O)NCCCCCCNC(=O)CS)[C@@H](c3cccc(OCCO)c3)N2C1=O -1.49
CC(C)NC(=O)[C@@]1(Cc2ccccc2I)c2ccccc2C(=O)N(Cc2ccccc2)[C@H]1c1ccc(CO)cc1 -0.231
O=C1O[C@H](c2ccccc2)[C@H](c2ccccc2)N2[C@H]1[C@@H](C(=O)N1CCN(c3ncccn3)CC1)[C@]1(C(=O)Nc3ccccc31)[C@H]2c1ccc(OCCO)cc1 -0.528
COc1ccc(CCNC(=O)[C@@]2(Sc3ccc(C)cc3)CC(=O)N(Cc3ccccc3Cl)[C@@H]2c2ccc(CO)cc2I)cc1 0.569
CN(C)C(=O)[C@]1(CCC(=O)OC(C)(C)C)N=C(c2ccc(OCCCO)cc2)O[C@@H]1c1ccccc1N=[N+]=[N-] 0.988
CC(=O)NCCCC[C@@H]1NC(=O)[C@@H]2C[C@H](C(=O)NCCCCN(C)C)[C@H](c3ccc(O)cc3)N2C1=O -0.809
COc1c(C)cc(-c2cc3c(c(-c4ccc(Oc5ccccc5)cc4)n2)[Si](C(C)C)(C(C)C)OC3)cc1C 0.148
CC(C)CNC(=O)[C@@]1(c2ccc([N+](=O)[O-])cc2)CC(=O)N(CC23CC4CC(CC(C4)C2)C3)[C@@H]1c1ccc(CO)cc1 -0.0888
Cc1ccc(F)cc1S(=O)(=O)N[C@@H]1CCN(Cc2ccc(-c3ccccc3)cc2)C1 6.48
CC(C)(C)OC(=O)CC[C@]1(C(=O)N2CCCCC2)N=C(c2ccc(OCCCO)cc2)O[C@H]1c1ccccc1N=[N+]=[N-] 1.43
COC(=O)c1ccc(C(O)C2C=CC3C(=O)N(C)C(=O)C3N2NC(=O)OC(C)(C)C)o1 (stereo not given) 1
CCCCCCCCCCC(O)C1C=CC2C(=O)N(Cc3ccccc3)C(=O)C2N1n1cnnc1 (stereo not given) -0.0137
CCOC(=O)C1=CC[C@@H](c2ccccc2)N(S(=O)(=O)c2ccc(C)cc2)[C@H]1C(=O)OCC -0.415
CCCNC(=O)[C@@]1(c2ccc([N+](=O)[O-])cc2)CC(=O)N(CC23CC4CC(CC(C4)C2)C3)[C@@H]1c1ccc(CO)cc1 0.531
COCCOC(=O)N1C(=O)[C@@]2(c3ccccc31)[C@H](C(=O)NC[C@H](O)c1ccccc1)[C@H]1C(=O)O[C@H](c3ccccc3)[C@H](c3ccccc3)N1[C@@H]2c1ccc(OCCO)cc1 -1.83
CCCCC=C[C@@H](NC(=O)c1ccco1)c1ccccc1 0.19
CC(=O)NCCCC[C@@H]1NC(=O)[C@H]2C[C@@H](C(=O)NCCCCCC[N+](C)(C)C)[C@@H](c3cccc(OCCO)c3)N2C1=O -0.801
O=C(CS)NCCCCCCNC(=O)[C@H]1C[C@H]2C(=O)NCC(=O)N2[C@H]1c1ccc(O)cc1 0.692
COC(=O)[C@@]1(Cc2ccc(OC)cc2)[C@H]2c3cc(C(=O)N(C)C)n(Cc4c(OC)[nH]cc(C)c4=O)c3C[C@H]2CN1C(=O)c1ccccc1 -0.185
CS(=O)(=O)CCOC(=O)C1=CC(c2ccc(CO)cc2)=CC(C2CC2)N(Cc2cc3c(cc2Br)OCO3)C=C1C(=O)OCCS(C)(=O)=O (stereo not given) 5.81
C=CCOC(=O)[C@H]1[C@@H]2C(=O)O[C@@H](c3ccccc3)[C@@H](c3ccccc3)N2[C@@H](c2ccc(OCCOC(=O)[C@@H]3C[C@@H]4C(=O)N5CCC[C@H]5C(=O)N4[C@@H]3c3ccc(O)cc3)cc2)[C@]12C(=O)Nc1ccccc12 0.0124
O=C1O[C@@H](c2ccccc2)[C@@H](c2ccccc2)N2[C@@H](c3ccccc3OCCO)[C@]3(C(=O)Nc4ccc(C#CC5(O)CCCCCC5)cc43)[C@@H](C(=O)Nc3nc4ccccc4s3)[C@H]12 0.224
COCC(=C=CC[C@@H](O)c1ccc(CO)o1)CCO 0.014
CC(C)CNC(=O)[C@@H]1c2ccccc2C(=O)N(Cc2cc(C(F)(F)F)cc(C(F)(F)F)c2)[C@H]1c1ccc(CO)cc1 -0.0512
C=CCOC(=O)[C@H]1[C@@H]2C(=O)O[C@@H](c3ccccc3)[C@@H](c3ccccc3)N2[C@@H](c2ccc(OCCOC(=O)[C@@H]3C[C@@H]4C(=O)NCC(=O)N4[C@@H]3c3ccc(O)cc3)cc2)[C@]12C(=O)Nc1ccccc12 0.0205
COC(=O)[C@@]1(Cc2ccccc2)[C@H]2c3cc(C(=O)N4CCCC4)n(C)c3C[C@H]2CN1C(=O)c1ccccc1 -0.182
CC(C)Cc1ccc(CN2CC[C@@H](NS(=O)(=O)c3ccccc3)C2)cc1 0.224
CC(=O)Nc1cc(Br)ccc1C(=O)O -0.141
COC(=O)[C@@]1(Cc2ccccc2N=[N+]=[N-])COC(c2ccc(OCCCO)cc2)=N1 0.675
NC(=O)NCC#Cc1ccc2c(c1)[C@]1(C(=O)N2)[C@H](C(=O)NC[C@H](O)c2ccccc2)[C@H]2C(=O)O[C@H](c3ccccc3)[C@H](c3ccccc3)N2[C@@H]1c1ccc(O)cc1 -0.465
CCOC(=O)C[C@H]1[C@H](OC(=O)c2ccc(-c3ccccc3)cc2)[C@@H](NC(=O)Cc2ccc(OC)cc2)c2cc(OCCCO)ccc2N1C(=O)c1ccc2ccccc2n1 -0.0529
COc1cccc(C(=O)O[C@H]2CC[C@]3(C)C4=C(CCC3C2(C)C)[C@]2(C)CC[C@H]([C@H](C)CCCC(C)C)[C@@]2(C)CC4)c1 (stereo not given in full) 1.21
O=C/C=C/c1ccc2c(c1)OCO2 -0.491
O=C1C=CC(=O)[C@@H]2CC(COc3ccccc3)=C3[C@@H](CCc4ccccc4)OB(O)C[C@@H]3[C@H]12 4.76
O=C1O[C@@H](c2ccccc2)[C@@H](c2ccccc2)N2[C@@H](c3ccc(O)cc3)[C@]3(C(=O)Nc4ccc(C#CC5(O)CCCCCC5)cc43)[C@@H](C(=O)N3CCCCCCC3)[C@H]12 0.362
